# Measurements reported in the supplement of paper PMC13380429.
# Test system: Vero E6 infected with SARS-CoV-2
# Assay: SARS-CoV-2 infection rate relative to infected DMSO; higher = more infection, active = 60 or less
# Details: 24 h
row,SMILES,SARS-CoV-2 infection rate
1,O=C(O)CCCCN(CCc1ccccc1OCc1ccc(CCc2ccccc2)cc1)Cc1ccc(C(=O)O)cc1 [cinaciguat] (10 µM),102% (inactive)
2,Cc1c(O)c(=O)n(-c2ccccc2)n1C [4-hydroxy-phenazone] (10 µM),116% (inactive)
3,Cn1c(=O)c2c(ncn2CCO)n(C)c1=O [etofylline] (10 µM),104% (inactive)
4,CCOCCn1c(C2CCN(CCc3ccc(C(C)(C)C(=O)O)cc3)CC2)nc2ccccc21 [bilastine] (10 µM),107% (inactive)
5,C/C(=C(\CCOP(=O)(O)O)SC(=O)c1ccccc1)N(C=O)Cc1cnc(C)nc1N [benfotiamine] (10 µM),112% (inactive)
6,CC[C@@H](C(N)=O)N1CCCC1=O [levetiracetam] (10 µM),109% (inactive)
7,CC(=O)[C@H]1CC[C@H]2[C@@H]3CC[C@H]4C[C@](C)(O)CC[C@]4(C)[C@H]3CC[C@]12C [ganaxolone] (10 µM),104% (inactive)
8,NC1=NCC2c3ccccc3Cc3ccccc3N12 (stereo not drawn) [epinastine] (10 µM),114% (inactive)
9,COCCCC/C(=N\OCCN)c1ccc(C(F)(F)F)cc1 [fluvoxamine] (10 µM),90% (inactive)
10,Cc1ncc(NC(=O)c2ccc(CN3CCN(C)CC3)c(C(F)(F)F)c2)cc1Nc1nccc(-c2cccnc2)n1 [flumatinib] (10 µM),25.5% (active)
11,CC#CCC(C)[C@H](O)/C=C/[C@@H]1[C@H]2C/C(=C/CCCC(=O)O)C[C@H]2C[C@H]1O (stereo partly drawn) [iloprost] (10 µM),108% (inactive)
12,CCn1nc(C2CCN(C(=O)CCO)CC2)nc1-c1cnc(N)c(-c2nnc(C(C)(C)C)o2)n1 (0.833333 µM),94% (inactive)
13,O=C(Nc1ccc(N2CCC(C(=O)N3CCOCC3)CC2)cc1)c1cnc(Oc2ccccc2)nc1 (10 µM),114% (inactive)
14,CC#CC(=O)N1CC[C@@H](n2c(=O)n(-c3ccc(Oc4ccccc4)cc3)c3c(N)ncnc32)C1 (0.833333 µM),90% (inactive)
15,O=C1NC(=O)c2cc(Nc3ccccc3)c(Nc3ccccc3)cc21 (10 µM),72% (inactive)
16,O=C(O)CN1C(=O)c2cccc3cccc(c23)C1=O [alrestatin] (10 µM),106% (inactive)
17,FC(F)OC(F)(F)C(F)Cl (stereo not drawn) [enflurane] (10 µM),98.5% (inactive)
18,CC(=O)N1CCC(NC(=O)c2ccc(F)cc2)CC1 (10 µM),110% (inactive)
